Compounds without any hit were thinned out: in the full panel of roughly 79,000, 15% have a hit. Activity calls are given as the source filed them. Rule as the data show it: active = growth inhibition above about 70%; inactive = the rest.
Experiments:
[1] = NCI Yeast Anticancer Drug Screen. Data for the rad52 strain (AID 147);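 also: 0% = growth of vehicle-treated control cultures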; details: S. cerevisiae rad52 mutant growth inhibition, active compounds read high
How it was run: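 DNA repair-defective yeast; compound exposure; growth scored against vehicle controls.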

[2] = NCI Yeast Anticancer Drug Screen. Data for the wt1 strain (AID 149);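 also: 0% = growth of vehicle-treated wt1 cultures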; details: S. cerevisiae wt1 strain (SPY 50644) growth inhibition, active compounds read high
How it was run: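 wt1 yeast, compound-treated; % growth inhibition vs vehicle control.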

[3] = NCI Yeast Anticancer Drug Screen. Data for the rad50EPP+ strain (AID 151);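 also: 0% = growth of vehicle-treated control cultures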; details: S. cerevisiae rad50 mutant strain, active compounds read high
How it was run: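 rad50EPP+ yeast treated with test compounds. Readout: growth vs vehicle control.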

[4] = NCI Yeast Anticancer Drug Screen. Data for the mgt1 strain (AID 153); details: S. cerevisiae mgt1 mutant growth inhibition, active compounds read high
How it was run: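 Growth inhibition relative to vehicle controls was scored for the mgt1 yeast strain after compound exposure.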

[5] = NCI Yeast Anticancer Drug Screen. Data for the rad50 strain (AID 155);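 also: 0% = growth of vehicle-only cultures of the same strain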; details: S. cerevisiae rad50 strain growth inhibition, active compounds read high
How it was run: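 Genetically altered yeast (DNA repair pathway); compound treatment; growth inhibition vs vehicle ctrl.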

[6] = NCI Yeast Anticancer Drug Screen. Data for the mec2-1 strain (AID 157); details: S. cerevisiae mec2-1 strain, active compounds read high
How it was run: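 Growth inhibition is read against vehicle-treated controls after compound exposure of the mec2-1 yeast strain, which is defective in DNA damage repair or cell cycle control.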

[7] = NCI Yeast Anticancer Drug Screen. Data for the rad14 strain (AID 159);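 also: 0% = growth of vehicle-treated control cultures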; details: S. cerevisiae rad14 strain growth inhibition, active compounds read high
How it was run: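 Test compounds were applied to a repair-deficient yeast strain. Its growth was then compared with that of cultures given vehicle alone, and inhibition was expressed relative to those controls.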

[8] = NCI Yeast Anticancer Drug Screen. Data for the sgs1 mgt1 strain (AID 161);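 also: 0% = growth of cultures given vehicle only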; details: S. cerevisiae sgs1 mgt1 strain, active compounds read high
How it was run: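 Yeast cells carrying a defined DNA-repair defect were exposed to test compounds. Growth inhibition was measured relative to vehicle-treated controls.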

[9] = NCI Yeast Anticancer Drug Screen. Data for the CLN2oe strain (AID 163);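 also: 0% = growth of vehicle-only control cultures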; details: S. cerevisiae CLN2oe strain, active compounds read high
How it was run: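 Compound-treated yeast; growth vs vehicle ctrl = % inhibition. Genetically altered strain (cell-cycle control).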

[10] = NCI Yeast Anticancer Drug Screen. Data for the cln2 rad14 strain (AID 165);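 also: 0% = growth equal to vehicle treated cultures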; details: S. cerevisiae cln2 rad14 strain, active compounds read high
How it was run: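 Growth inhibition, relative to vehicle-treated controls, is the read-out. The test organism is a yeast strain with defined genetic alterations, cln2 rad14.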

[11] = NCI Yeast Anticancer Drug Screen. Data for the bub3 strain (AID 167); details: S. cerevisiae bub3 mutant strain, active compounds read high
How it was run: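 Yeast carrying a defined mutation is treated with each compound, and growth is compared with that of vehicle-exposed cells to give inhibition.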

[12] = NCI Yeast Anticancer Drug Screen. Data for the wt2 strain (AID 169);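 also: 0% = growth of vehicle-treated yeast cultures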; details: S. cerevisiae wt2 strain growth inhibition, active compounds read high
How it was run: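 Compound exposure of yeast; growth compared with vehicle controls; inhibition reported.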

[13] = NCI Yeast Anticancer Drug Screen. Data for the mlh1 strain (AID 171);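 also: 0% = growth of vehicle-treated control cultures of the same strain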; details: S. cerevisiae mlh1 strain growth inhibition, active compounds read high
How it was run: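 Compounds are applied to a genetically altered yeast strain, and its growth is compared with that of vehicle-treated cultures to give percent inhibition.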

[14] = NCI Yeast Anticancer Drug Screen. Data for the sgs1 strain (AID 173);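 also: 0% = growth of vehicle-only control cultures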; details: S. cerevisiae sgs1 mutant, active compounds read high
How it was run: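 Compounds applied to genetically altered yeast; growth compared with vehicle-treated cultures to give % inhibition.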

[15] = NCI Yeast Anticancer Drug Screen. Data for the mlh1 rad18 strain (AID 175); details: S. cerevisiae mlh1 rad18 strain growth inhibition, active compounds read high
How it was run: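 Cells of a genetically altered yeast strain, deficient in DNA damage repair, were treated with compound. Their growth was then compared with that of vehicle-treated cultures to give inhibition.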

[16] = NCI Yeast Anticancer Drug Screen. Data for the rad18 strain (AID 177); details: S. cerevisiae rad18 mutant growth inhibition, active compounds read high
How it was run: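 Compounds are applied to a repair-deficient yeast strain, and growth is compared with that of vehicle-treated cultures to give percent inhibition.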

[17] = at 5.0 µM (retest, dose inferred, filed as 0.5)
[18] = at 50.0 µM (retest, dose inferred, filed as 5.0)

Measured: growth inhibition

COc1cc(C2c3cc4c(cc3[C@@H](Nc3ccc(N)cc3)C3COC(=O)[C@H]23)OCO4)cc(OC)c1O (stereo partly specified)
inactive: [2]; at 1.2 µM -35% | [2]; at 3.7 µM 64% | [3]; at 1.2 µM -2% | [3]; at 3.7 µM 12% | [3]; at 11.0 µM 63% | [4]; at 1.2 µM -16% | [4]; at 3.7 µM 66% | [6]; at 1.2 µM 14% | [7]; at 1.2 µM 2% | [7]; at 33.0 µM 37% | [8]; [17] 18% | [9]; at 1.2 µM 0% | [9]; at 3.7 µM 62% | [9]; at 33.0 µM 41% | [10]; [17] 20% | [11]; at 1.2 µM -33% | [11]; at 3.7 µM 55% | [11]; [17] 22% | [12]; at 1.2 µM -1% | [12]; at 3.7 µM 42% | [13]; at 1.2 µM -4% | [14]; at 1.2 µM 16% | [16]; at 1.2 µM -11%
active: [1]; at 1.2 µM 92% | [1]; at 3.7 µM 92% | [1]; at 11.0 µM 95% | [1]; at 33.0 µM 92% | [1]; at 100.0 µM 87% | [2]; at 11.0 µM 95% | [2]; at 33.0 µM 94% | [2]; at 100.0 µM 88% | [3]; at 33.0 µM 85% | [3]; at 100.0 µM 89% | [4]; at 11.0 µM 94% | [4]; at 33.0 µM 95% | [4]; at 100.0 µM 90% | [5]; at 1.2 µM 91% | [5]; at 3.7 µM 95% | [5]; [17] 92% | [5]; at 11.0 µM 95% | [5]; at 33.0 µM 94% | [5]; [18] 95% | [5]; at 50.0 µM 82.8% | [5]; at 100.0 µM 88% | [6]; at 3.7 µM 89% | [6]; [17] 70% | [6]; at 11.0 µM 95% | [6]; at 33.0 µM 93% | [6]; [18] 96% | [6]; at 50.0 µM 90% | [6]; at 100.0 µM 88% | [7]; at 3.7 µM 71% | [7]; at 11.0 µM 95% | [7]; at 100.0 µM 92% | [8]; [18] 94% | [8]; at 50.0 µM 85.3% | [9]; at 11.0 µM 92% | [9]; at 100.0 µM 88% | [10]; [18] 90% | [10]; at 50.0 µM 85.9% | [11]; at 11.0 µM 92% | [11]; at 33.0 µM 85% | [11]; [18] 93% | [11]; at 50.0 µM 84.8% | [11]; at 100.0 µM 85% | [12]; at 11.0 µM 92% | [12]; at 33.0 µM 94% | [12]; at 100.0 µM 93% | [13]; at 3.7 µM 74% | [13]; at 11.0 µM 93% | [13]; at 33.0 µM 93% | [13]; at 100.0 µM 90% | [14]; at 3.7 µM 77% | [14]; at 11.0 µM 92% | [14]; at 33.0 µM 94% | [14]; at 100.0 µM 88% | [15]; [17] 70% | [15]; [18] 94% | [15]; at 50.0 µM 85.9% | [16]; at 3.7 µM 72% | [16]; at 11.0 µM 93% | [16]; at 33.0 µM 93% | [16]; at 100.0 µM 85%

CC[C@@]1(O)C[C@H](OC2CC(N(C)C)C(O)C(C)O2)c2c(O)c3c(c(O)c2[C@H]1OC1CC(N(C)C)C(O)C(C)O1)C(=O)c1cccc(O)c1C3=O (stereo partly specified)
active: [1]; at 100.0 µM 92% | [4]; at 100.0 µM 87% | [5]; at 50.0 µM 83.1% | [5]; at 100.0 µM 90% | [6]; at 50.0 µM 85% | [7]; at 100.0 µM 83% | [8]; [18] 89% | [8]; at 50.0 µM 88.2% | [9]; at 100.0 µM 75% | [10]; [18] 71% | [10]; at 50.0 µM 75.8% | [11]; [18] 77% | [11]; at 50.0 µM 83.4% | [11]; at 100.0 µM 84% | [12]; at 100.0 µM 94% | [13]; at 100.0 µM 88% | [14]; at 100.0 µM 89% | [15]; at 50.0 µM 85% | [16]; at 100.0 µM 88%
inactive: [1]; at 1.2 µM 36% | [1]; at 3.7 µM 38% | [1]; at 11.0 µM 35% | [1]; at 33.0 µM 46% | [2]; at 1.2 µM -8% | [2]; at 3.7 µM 4% | [2]; at 11.0 µM 7% | [2]; at 33.0 µM 12% | [2]; at 100.0 µM 42% | [3]; at 1.2 µM 20% | [3]; at 3.7 µM 26% | [3]; at 11.0 µM 25% | [3]; at 33.0 µM 21% | [3]; at 100.0 µM 34% | [4]; at 1.2 µM 16% | [4]; at 3.7 µM 20% | [4]; at 11.0 µM 13% | [4]; at 33.0 µM 18% | [5]; at 1.2 µM 15% | [5]; at 3.7 µM 14% | [5]; [17] 16% | [5]; at 11.0 µM 11% | [5]; at 33.0 µM 27% | [5]; [18] 65% | [6]; at 1.2 µM 10% | [6]; at 3.7 µM -1% | [6]; [17] 10% | [6]; at 11.0 µM 3% | [6]; at 33.0 µM -4% | [6]; [18] 23% | [6]; at 100.0 µM 62% | [7]; at 1.2 µM 15% | [7]; at 3.7 µM 15% | [7]; at 11.0 µM 17% | [7]; at 33.0 µM 16% | [8]; [17] 5% | [9]; at 1.2 µM 3% | [9]; at 3.7 µM 6% | [9]; at 11.0 µM 1% | [9]; at 33.0 µM 10% | [10]; [17] 8% | [11]; at 1.2 µM 8% | [11]; at 3.7 µM 12% | [11]; [17] -9% | [11]; at 11.0 µM 6% | [11]; at 33.0 µM 10% | [12]; at 1.2 µM -21% | [12]; at 3.7 µM -24% | [12]; at 11.0 µM -44% | [12]; at 33.0 µM -4% | [13]; at 1.2 µM 20% | [13]; at 3.7 µM 20% | [13]; at 11.0 µM 16% | [13]; at 33.0 µM 10% | [14]; at 1.2 µM 14% | [14]; at 3.7 µM 9% | [14]; at 11.0 µM 11% | [14]; at 33.0 µM 18% | [15]; [17] 13% | [15]; [18] 63% | [16]; at 1.2 µM 6% | [16]; at 3.7 µM 12% | [16]; at 11.0 µM 5% | [16]; at 33.0 µM 30%
